DAX1 inh-1: DAX1 (NR0B1) inhibitors, primary screen, cell-based, HEK293, Gal4-DAX1, luciferase luminescence; Nuclear receptor subfamily 0 group B member 1 (Homo sapiens), P51843; actives 0.99% (n = 340,000); HEK293 Gal4-DAX1 luciferase reporter; inhibition, % at 6.75 µM;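 active means inhibition above the mean over all tested compounds plus 3 SD, cut at about 4.2% in these data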;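 further: inhibition shows as a rise in luminescence from relieved DAX1 repression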
hcDAF-12 act: H. contortus DAF-12 nuclear receptor activators, primary screen, cell-based, luminescence, HEK293, lit1-tk-luc reporter | HEK293 hcDAF-12 lit1-tk-luc reporter; 0% DMSO, 100% Δ7-dafachronic acid | activation, % at 6.8 µM | actives 1.4% (n = 370,000);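 active means activation above the mean of all tested compounds plus 3 SD, cut at about 5.5% in these data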
DAX1 inh-2: DAX1 (NR0B1) inhibitors on StAR promoter, primary screen, cell-based, luminescence, SF-1 (NR5A1), full-length DAX-1; AID 652010, 2013; actives 1.1% (n = 370,000); HEK293T StAR-luciferase reporter, SF-1/DAX-1 repression relief; inhibition, % at 6.8 µM;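 active means inhibition above the mean over all tested compounds plus 3 SD, cut at about 3.6% in these data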;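 further: higher inhibition means more luminescence from relief of DAX-1 repression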
ssDAF-12 act: S. stercoralis DAF-12 nuclear receptor activators, primary screen, cell-based, luminescence, HEK293, GRIP1 co-expression, lit1-tk-luc; actives 1% (n = 370,000); AID 652126, 2013; Nuclear hormone receptor DAF-12 (Strongyloides stercoralis); activation, % at 6.8 µM; HEK293 ssDAF-12/GRIP1 lit1-tk-luc reporter; % of 3 µM dafachronic acid response;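 active means activation above the mean over all tested compounds plus 3 SD, cut at about 0.9% in these data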
hgDAF-12 ag: H. glycines DAF-12 receptor agonists, primary screen, cell-based, luminescence, HEK293, GAL4 fusion, UAS-luciferase. Nuclear hormone receptor DAF-12 (Heterodera glycines), GAL4 fusion. HEK293 GAL4-hgDAF12 UAS-luciferase reporter, agonist luminescence; normalized to butyrate control. activation, % at 6.8 µM. actives 1.8% (n = 370,000). AID 687014, 2013;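 active means activation above a cutoff set at the mean of all screened compounds plus 3 SD, cut at about 10% in these data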
NR1D1 modulator: modulators of Rev-erb alpha DNA binding, primary screen, biochemical, FITC-DNA, fluorescence polarization, uHTS. Nuclear receptor subfamily 1 group D member 1 (Homo sapiens), P20393. Rev-erbα–FITC-DNA binding, 90 min. activity, % at 10 µM. actives 0.79% (n = 370,000). AID 1259318, 2017;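 active means activity above about 14%, limit read from the data; passing the limit was not always enough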
Target sequence (P20393 whole entry, looked up): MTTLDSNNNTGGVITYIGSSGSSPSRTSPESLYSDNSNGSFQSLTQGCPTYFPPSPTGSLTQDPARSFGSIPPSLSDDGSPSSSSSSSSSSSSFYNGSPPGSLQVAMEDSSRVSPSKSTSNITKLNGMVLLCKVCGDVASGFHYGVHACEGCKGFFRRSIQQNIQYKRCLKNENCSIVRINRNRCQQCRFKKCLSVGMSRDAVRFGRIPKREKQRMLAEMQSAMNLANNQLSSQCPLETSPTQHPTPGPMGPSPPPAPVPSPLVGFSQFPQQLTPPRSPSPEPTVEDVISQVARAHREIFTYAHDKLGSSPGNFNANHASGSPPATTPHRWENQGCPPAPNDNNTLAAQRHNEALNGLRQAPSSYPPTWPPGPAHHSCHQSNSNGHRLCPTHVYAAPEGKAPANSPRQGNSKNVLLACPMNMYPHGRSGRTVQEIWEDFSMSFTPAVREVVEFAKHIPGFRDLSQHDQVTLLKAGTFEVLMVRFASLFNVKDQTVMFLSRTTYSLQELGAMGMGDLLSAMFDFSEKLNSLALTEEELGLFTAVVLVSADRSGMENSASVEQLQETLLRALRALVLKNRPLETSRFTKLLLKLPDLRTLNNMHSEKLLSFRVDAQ
Numbers stand for hits; 0 = inactive; - = no result shown. Hits are enriched below; roughly 4.8% of the tested compounds scored in any of these assays.

SMILES	DAX1 inh-1	hcDAF-12 act	DAX1 inh-2	ssDAF-12 act	hgDAF-12 ag	NR1D1 modulator
Cc1cc(Br)ccc1OCC(=O)N1CCCCCC1	0	0	0	0	0	0
COCCCNC(=O)CC1C[C@H](C(=O)N2CCOCC2)[C@@]2(C)c3[nH]c4ccc(OC)cc4c3CCN2C1=O (stereo partly specified)	0	0	4.1	0	0	0
COc1ccccc1N1CCN(C(=O)c2cc3cc(F)ccc3[nH]2)CC1	0	5.8	0	0	0	0
COC(=O)[C@]12C[C@H](CC(=O)N3CCCCC3)C(=O)N(CCc3ccc(OC)c(OC)c3)C1=C[C@H](COCc1ccccc1)O[C@@H]2C	-	0	0	0	0	0
Cc1cc(Cl)ccc1NC(=O)/N=C1/NC(=O)CS1	-	0	0	1.1	0	0
Nc1c(Br)cc2c([nH]c(=O)c3ccccc32)c1Br	0	6.3	0	2.4	0	0
Cc1nc(/C=C/c2ccccc2)[nH]c(=O)c1-c1ccccc1	0	0	0	0	11.9	0
CCc1ccc(Nc2ncc3c(n2)CC(C)CC3=O)cc1 (stereo unspecified)	0	0	3.8	0	0	0
COc1ccc(N2C(=O)C(CC(N)=O)N(NC(=O)CCc3ccccc3)C2=O)cc1 (stereo unspecified)	5.9	0	0	0	0	0
CC(C)C[C@H](N)C(=O)N1CCC(C(=O)N[C@H](C(=O)NC(C)c2ccccc2)C(C)C)CC1 (stereo partly specified)	5.5	0	0	0	0	0
Cc1ccc(NC(=O)Nc2ccc3c(c2)CCC3)c(C)c1	0	0	0	0	0	0
Cc1[nH]c2ccccc2c1C(=O)c1c(N)[nH]c(C(=O)c2ccc(Br)cc2)c1-c1ccc(Br)cc1	-	0	0	0	0	0
O=C(Cn1cnc2ccccc2c1=O)c1ccc(Cl)cc1	0	0	0	0	11	0
Nc1c(C(=O)OCC(=O)NCc2ccccc2)[nH]c(=O)[nH]c1=O	7.9	0	0	0	0	0
C[C@@H]1C=CCCO[C@]12C(=O)N(Cc1ccc(F)cc1)c1ccccc12	-	0	0	0	0	0
CCN(C(=O)CSc1nnc(-c2cccnc2)n1Cc1ccco1)c1ccccc1C	-	0	0	0	0	0
O=C(Nc1ccc(Cl)cc1Cl)c1ccc2ncsc2c1	0	0	0	0	0	0
COC(=O)c1ccc(/C=N/Nc2nc3ccccc3[nH]2)cc1	0	0	0	0	0	0
CC1CCN(c2c3c(nc4ncnn24)CCCC3)CC1	-	0	0	0	0	0
O=c1cc(C=NNc2ccccc2)[nH]c(=O)[nH]1	4.9	0	0	0	0	0
CCCN1C(=O)c2cc(C(=O)O)ccc2C1O (stereo unspecified)	0	0	0	0	0	0
COc1cccc(CC(=O)OCC(=O)Nc2c(C)nn(-c3ccccc3)c2C)c1	7.0	0	0	0	0	0
CCN(Cc1ccccc1)c1cc2c(c3c1ccn3C)C1CCC2O1 (stereo unspecified)	-	0	0	0	0	0
COCC(=O)N[C@@H]1C[C@@H]2O[C@H](CO)CC[C@@H]2O[C@@H]1CCc1ccc(-c2ccccc2)cc1	-	0	0	0	0	0
CCC(=O)Nc1ccc(Cl)cc1C(=O)c1ccc[nH]1	-	0	-	0	0	0
SMILES	DAX1 inh-1	hcDAF-12 act	DAX1 inh-2	ssDAF-12 act	hgDAF-12 ag	NR1D1 modulator
CCCCOCCCNC(=O)C[C@H]1C(=O)N(Cc2ccc(OC)cc2)C2=CCCC[C@@]21C(=O)OCC	-	0	0	0	0	0
CC(=O)c1ccc(-c2ccccc2C2=CC(=O)CC(C)(C)C2=O)cc1	-	0	0	0	0	0
COC(=O)[C@]12C[C@H](CC(=O)N3CCN(C(=O)c4ccco4)CC3)C(=O)N(Cc3ccc(Cl)cc3Cl)C1=C[C@H](C1CCCC1)O[C@@H]2C	-	0	0	0	0	0
COc1ccc(C(c2ccc(OC)cc2)N2CCN(C(=O)c3noc(C)c3[N+](=O)[O-])CC2)cc1	-	0	-	0	0	0
O=C(Nc1ccc(F)cc1)OCc1cn(Cc2ccccc2)nn1	-	0	0	0	0	0
COc1cccc(C(=O)NC2=NCCS2)c1	0	0	0	0	10.6	0
C/C(=N\NC(=O)c1ccccc1F)c1ccc2c(c1)Nc1ccccc1S2	0	0	0	0	11	0
O=C(c1ccco1)N1CCN(C(=O)c2cc(-c3ccccn3)nc3ccccc23)CC1	0	0	0	0	0	0
Cc1cccc2cc(/C=N/NC(=O)c3ccncc3)c(Cl)nc12	0	0	0	0	0	0
C[C@H]1[C@@H](NC(=O)Cc2ccsc2)CC[C@@]23CCCN2C(=O)CCC[C@@H]13	-	0	-	2.6	0	0
C/C(=N/OC(=O)c1ccc(C)cc1)c1cccs1	0	0	0	0	0	0
COC(=O)C1=C(C)NC(=S)NC1c1ccc(Br)cc1 (stereo unspecified)	-	0	0	0	0	0
O=[N+]([O-])c1cc2c(c(CSc3ncccn3)c1)OCOC2	6.9	0	0	0	0	0
CCOc1ccc(NC(=O)Nc2ccccc2SC)cc1	4.5	0	0	0	11	0
C(=N\Nc1nc(-c2ccccc2)cs1)/c1ccco1	0	0	0	0	12.9	0
O=C(NCCN1CCCC1)c1ccc2c(c1)N(Cc1cccc(Cl)c1)C(=O)c1ccccc1S2(=O)=O	0	6.2	0	0	0	0
N=c1cc(C2(O)CCCCC2)n2c(nc3ccccc32)s1	0	0	3.6	0	11	0
COc1ccccc1CC(=O)Nc1ccc(C(=O)N2CCCCC2)cc1	0	0	3.9	0	0	0
c1ccc(-n2cnc3ccccc32)cc1	0	0	0	0	11	0
O=C(OC12CCCN(C1)/C(=C/c1ccc(Cl)cc1)C2)c1cccc(F)c1 (stereo unspecified)	-	0	0	0	0	0
O=C([C@@H]1C[C@H]1c1ccccc1)N1CC[C@H]2[C@H](CCCN2Cc2ccc(F)cc2)C1	-	0	0	0	0	0
Clc1ccccc1N/N=C/c1ccc2c(c1)OCO2	4.3	0	0	0	0	0
FC(F)Oc1ccc(C2N=C(c3ccccc3)NO2)cc1 (stereo unspecified)	0	0	0	0	13	0
c1coc(-c2nc(-c3ccncc3)no2)c1	0	0	0	1.7	13	0
CN1CCN(CCCNC(=O)c2cc3c(-c4ccc(Cl)cc4)nn(C)c3s2)CC1	0	5.6	0	0	0	0
CCOc1cc(-c2nc3ccccc3s2)ccc1O	0	0	0	0	11	0
Cc1ccccc1Cn1cc(COC(=O)NCC(C)C)nn1	-	0	0	0	0	0
Cc1ccc(NC(=O)N2CCCCC2)cc1NC(=O)N1CCCCC1	0	0	0	0	0	0

Assay outcomes from PubChem BioAssay.
